The values below come from PubChem BioAssay.

Experiment [1] concerns Wnt5a (protein binding on small-molecule microarray). The experiment can be described thus: Wnt5a binders on small-molecule microarray, primary screen, biophysical, 635/667 nm fluorescence (AID 1142).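 Also: fluorescence read at 667 nm with signal to noise per printed feature.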 Conditions: 635 nm fluorescence, higher = more signal.
Experiment [2] can be described thus: cell viability in Huh7 cells, primary screen, cytotoxicity control for HCV replication inhibitor project, CellTiter-Glo luminescence, basal, 48 h (AID 1143).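 Also: Huh7 hepatoma cells carrying a hepatitis C replication reporter with no stimulus; test concentration not given here.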 The settings on record: Huh7 HCV replicon, higher = more signal, called active from +8 up or from −8 down. On the technique in general: ATP-based viability assays read luminescence as a measure of living cells.

Experiment [3] in a line: P. aeruginosa biofilm formation inhibitors, primary screen, PAO1 strain, BacTiter-Glo luminescence, LB-PBS (AID 1144). The settings on record: 12 h, higher = more signal.
Experiment [4] can be described thus: CREB reporter modulators without forskolin, primary screen, cell-based, PC12, CRE-LacZ reporter, unstimulated (AID 1145). The settings on record: no forskolin, luminescence, 4.5 h, higher = more signal, called active from +8 up or from −8 down.
The nature of experiment [5]: CREB reporter modulators under forskolin, primary screen, cell-based, PC12, CRE-LacZ reporter, forskolin-stimulated (AID 1146).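 Also: PC12 cells with 6xCRE LacZ reporter stimulated by forskolin 10 µM; beta-galactosidase reporter signal reflecting CREB driven transcription.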 The settings on record: luminescence, 4.5 h, higher = more signal, called active from +8 up or from −8 down.
Experiment [6] deals with Streptavidin (Streptomyces avidinii) (UniProt P22629). The experiment can be described thus: streptavidin binders on small-molecule microarray, primary screen, artefact control for SMM compound annotation, biophysical, 635/667 nm fluorescence (AID 1147).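 Also: signal reflects streptavidin binding to arrayed compounds as a control protein.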 Conditions: streptavidin binding, higher = more signal.
Sequence of Streptavidin (Streptomyces avidinii) (P22629 whole entry, looked up): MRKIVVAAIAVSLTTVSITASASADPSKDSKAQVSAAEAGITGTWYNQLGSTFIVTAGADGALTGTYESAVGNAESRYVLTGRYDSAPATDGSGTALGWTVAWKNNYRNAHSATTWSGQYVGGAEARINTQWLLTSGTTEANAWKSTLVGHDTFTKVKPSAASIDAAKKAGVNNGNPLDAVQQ
The nature of experiment [7]: small-molecule binders of probe aInhba, primary screen, biochemical, small-molecule microarray, 635/667 nm fluorescence (AID 1148).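 Also: score merges 667nm spot fluorescence with signal-to-noise for antibody binding to printed compounds.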 The settings on record: higher = more signal.
For experiment [8], the target named is Torsin-1A (Homo sapiens) (UniProt O14656). Briefly: torsin A binders from cell lysate, primary screen, small-molecule microarray, wild-type, 635/667 nm (AID 1149). The settings on record: COS7 hTOR1A-WT lysate, 635 nm fluorescence, higher = more signal.
Sequence of Torsin-1A (Homo sapiens) (O14656 whole entry, looked up): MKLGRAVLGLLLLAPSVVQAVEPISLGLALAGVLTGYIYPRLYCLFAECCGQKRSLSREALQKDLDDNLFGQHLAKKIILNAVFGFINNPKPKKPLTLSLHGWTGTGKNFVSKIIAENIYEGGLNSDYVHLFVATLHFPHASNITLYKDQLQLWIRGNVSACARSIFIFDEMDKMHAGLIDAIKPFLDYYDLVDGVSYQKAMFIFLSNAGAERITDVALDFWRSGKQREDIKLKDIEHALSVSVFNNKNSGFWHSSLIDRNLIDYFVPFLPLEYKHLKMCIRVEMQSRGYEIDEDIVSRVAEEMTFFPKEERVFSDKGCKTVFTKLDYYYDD
Experiment [9] shares this target. Briefly: small-molecule binders of mutant TOR1A in lysate, primary screen, cell lysate, small-molecule microarray, COS7 lysate, 635/667 nm fluorescence (AID 1150).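 Also: score pools 667 nm emission and signal to noise measuring lysate protein binding.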 The settings on record: COS7 hTOR1A mutant lysate, 635 nm fluorescence, higher = more signal.
Experiment [10] concerns Sonic hedgehog protein (Shh). Briefly: small-molecule binders of Shh protein, primary screen, biochemical, small-molecule microarray, 635/667 nm fluorescence (AID 1151).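 Also: Shh protein binding to compounds spotted on small-molecule microarray slides; score combines spot fluorescence intensity with signal-to-noise across triplicate slides.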 Conditions: small-molecule microarray binding, 635 nm fluorescence; higher = more signal.
Experiment [11] in a line: E. coli DRC41 culture turbidity changes, primary screen, E. coli filamentation inducer project, strain DRC41, OD650, 48 h (AID 1152).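 Also: E. coli MC1000 strain DRC41 lacking acrAB efflux pump and sulA.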 Conditions: E. coli DRC41 (acrAB sulA), higher = more signal, called active from +8 up or from −8 down.
Experiment [12] is described as follows: small-molecule binders of probe aLefty1, primary screen, biochemical, small-molecule microarray, 635/667 nm fluorescence (AID 1153).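 Also: score merges spot fluorescence with signal-to-noise ratio from the scanned slide images.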 The settings on record: higher = more signal.
Experiment [13] can be described thus: PSAC antagonists in infected red cells, primary screen, cell-based, P. falciparum Indochina, OD700, 1 h (AID 1154). Conditions: P. falciparum Indochina infected RBC osmotic lysis, higher = more signal, called active from +8 up or from −8 down.
Experiment [14] is described as follows: PSAC antagonists in infected red cells, primary screen, cell-based, P. falciparum Indochina, OD700, 2 h (AID 1155).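 Also: lysis reports solute entry through the parasite surface anion channel PSAC; channel blockers reduce lysis of infected cells.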 The settings on record: P. falciparum Indochina infected erythrocytes, osmotic lysis OD700; higher = more signal, called active from +8 up or from −8 down.
A short description of experiment [15]: osmotic lysis modulators in infected erythrocytes, primary screen, PSAC antagonist project, cell-based, P. falciparum Indochina, OD700, 3 h (AID 1156). Conditions: higher = more signal, called active from +8 up or from −8 down.
Experiment [16] can be described thus: PSAC antagonists in infected red cells, primary screen, cell-based, P. falciparum Indochina, OD700, 18 h (AID 1157). Conditions: P. falciparum Indochina infected erythrocytes, osmotic lysis OD700, 18 h; higher = more signal, called active from +8 up or from −8 down.
Experiment [17] is described as follows: modulators of S6 phosphorylation in cells, primary screen, cell-based, A549, cytoblot, luminescence, serum-stimulated (AID 1158).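 Also: serum-stimulated A549 lung adenocarcinoma cells; signal is phosphorylated S6 detected by cytoblot immunostaining with HRP secondary.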 The settings on record: A549 phospho-S6 cytoblot, 5 h, higher = more signal.
Experiment [18] has as its target NADPH oxidase 2 (Homo sapiens) (UniProt P04839). Briefly: NOX2-dependent H2O2 signal modulators, primary screen, NOX inhibitor project, cell-based, HEK293-NOX2, PMA-stimulated, Amplex Red fluorescence (AID 1159). Also: test concentration not given here. Conditions: 45 min, higher = more signal, called active from +8 up or from −8 down.
In experiment [19] the target is NADPH oxidase 4 (Homo sapiens) (UniProt Q9NPH5). Briefly: NOX4-dependent H2O2 signal modulators, primary screen, NOX inhibitor project, cell-based, HEK293-NOX4, tetracycline-induced, Amplex Red fluorescence (AID 1160). Conditions: 45 min, higher = more signal, called active from +8 up or from −8 down.
Sequence of NADPH oxidase 4 (Homo sapiens) (Q9NPH5 whole entry, looked up): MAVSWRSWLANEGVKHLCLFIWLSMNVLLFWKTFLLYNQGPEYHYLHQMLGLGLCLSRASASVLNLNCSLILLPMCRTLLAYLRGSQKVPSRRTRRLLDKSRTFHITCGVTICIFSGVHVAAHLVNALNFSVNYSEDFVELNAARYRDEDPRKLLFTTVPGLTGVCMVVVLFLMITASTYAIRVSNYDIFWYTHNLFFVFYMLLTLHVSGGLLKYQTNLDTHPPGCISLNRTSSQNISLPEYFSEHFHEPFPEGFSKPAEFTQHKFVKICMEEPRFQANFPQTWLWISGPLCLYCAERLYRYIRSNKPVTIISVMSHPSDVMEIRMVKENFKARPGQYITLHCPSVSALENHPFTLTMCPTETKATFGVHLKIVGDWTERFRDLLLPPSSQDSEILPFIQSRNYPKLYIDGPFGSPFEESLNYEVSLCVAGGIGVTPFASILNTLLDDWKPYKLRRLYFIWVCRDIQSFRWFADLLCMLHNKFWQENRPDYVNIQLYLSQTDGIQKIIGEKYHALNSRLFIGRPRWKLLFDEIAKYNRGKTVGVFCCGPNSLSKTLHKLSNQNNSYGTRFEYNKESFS
In experiment [20] the target is NADPH oxidase 5 (Homo sapiens) (UniProt Q96PH1). Briefly: NOX5-dependent H2O2 signal modulators, primary screen, NOX inhibitor project, cell-based, HEK293-NOX5, Amplex Red fluorescence (AID 1161). The settings on record: HEK293-NOX5, ionomycin, 45 min, higher = more signal.
Sequence of NADPH oxidase 5 (Homo sapiens) (Q96PH1 whole entry, looked up): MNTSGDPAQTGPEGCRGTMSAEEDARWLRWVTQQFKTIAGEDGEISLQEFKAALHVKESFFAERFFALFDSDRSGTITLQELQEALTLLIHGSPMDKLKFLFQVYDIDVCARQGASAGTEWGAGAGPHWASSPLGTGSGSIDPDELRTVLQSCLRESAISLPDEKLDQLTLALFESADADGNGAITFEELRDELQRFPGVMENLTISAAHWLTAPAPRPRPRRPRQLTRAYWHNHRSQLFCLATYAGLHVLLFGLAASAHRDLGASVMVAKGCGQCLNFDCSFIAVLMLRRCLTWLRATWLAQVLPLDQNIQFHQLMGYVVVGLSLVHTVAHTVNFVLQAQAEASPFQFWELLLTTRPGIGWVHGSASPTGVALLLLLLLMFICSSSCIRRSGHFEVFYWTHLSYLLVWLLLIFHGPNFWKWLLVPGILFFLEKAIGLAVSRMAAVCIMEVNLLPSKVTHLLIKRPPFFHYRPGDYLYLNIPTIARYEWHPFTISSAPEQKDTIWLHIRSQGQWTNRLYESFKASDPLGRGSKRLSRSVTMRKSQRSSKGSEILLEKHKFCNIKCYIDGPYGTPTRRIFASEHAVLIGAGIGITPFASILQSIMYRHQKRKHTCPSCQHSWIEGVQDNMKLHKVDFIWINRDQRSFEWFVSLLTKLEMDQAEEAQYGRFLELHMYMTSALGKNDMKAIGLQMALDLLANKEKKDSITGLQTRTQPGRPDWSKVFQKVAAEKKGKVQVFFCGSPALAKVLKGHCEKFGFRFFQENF

SMILES strings stand for the structures. Active and inactive are the calls of the source. Unless noted, no rule for the calls is given here.

Sequence of NADPH oxidase 2 (Homo sapiens) (P04839 whole entry, looked up): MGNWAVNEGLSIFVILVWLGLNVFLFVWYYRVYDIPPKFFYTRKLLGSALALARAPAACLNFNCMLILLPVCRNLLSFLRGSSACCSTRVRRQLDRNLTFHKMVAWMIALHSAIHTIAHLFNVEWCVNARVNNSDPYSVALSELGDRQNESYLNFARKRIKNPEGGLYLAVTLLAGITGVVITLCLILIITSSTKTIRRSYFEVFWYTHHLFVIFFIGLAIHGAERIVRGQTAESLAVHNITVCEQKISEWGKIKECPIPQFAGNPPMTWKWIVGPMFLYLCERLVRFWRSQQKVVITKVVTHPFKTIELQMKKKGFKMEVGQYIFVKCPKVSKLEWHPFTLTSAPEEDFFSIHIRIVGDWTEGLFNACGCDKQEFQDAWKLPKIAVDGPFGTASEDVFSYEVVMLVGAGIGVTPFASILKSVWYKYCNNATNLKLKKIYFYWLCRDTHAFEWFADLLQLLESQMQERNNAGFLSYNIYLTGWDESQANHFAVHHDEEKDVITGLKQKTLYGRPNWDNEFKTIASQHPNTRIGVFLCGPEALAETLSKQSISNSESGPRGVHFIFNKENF

Regarding `[N-]=[N+]=NCc1ccccc1[C@H]1OC(c2ccc(OCCCO)cc2)=N[C@@]1(Cc1ccccc1N=[N+]=[N-])C(=O)N1CCOCC1`, the composite z-score is 0.135 in experiment [1]; 1.24 in experiment [6]; 0.222 in [7]; 0.249 with Torsin-1A (Homo sapiens) [8]; 0.488 with Torsin-1A (Homo sapiens) [9]; -1.15 in experiment [10]. In addition, in experiment [12], the composite z-score is 0.181. Also, the z-score was -3.35 (inactive) in [2]; -0.149 (inactive) in experiment [3]; 2.61 (inactive) in [4]; -0.529 (inactive) in experiment [5]; -0.476 (inactive) in [11]; 28.3 (active) in [13]. The z-score in experiment [14] is 22 (active); in experiment [15], 2.5 (inactive); in experiment [16] it was 3.77 (inactive); in experiment [17], -0.318; in [18], -5.55 (inactive); in experiment [19], -1.03 (inactive). In experiment [20], the z-score was -2.42.

`CC(C)c1ccc(NN2C(C(O)C3CCCCC3)C=CC3C(=O)N(c4ccccc4)C(=O)C32)cc1` (stereo not given): the composite z-score in experiment [1] is 0.283; in experiment [6] it was 1.88; in [7] it was 0.0968; with Torsin-1A (Homo sapiens) [8], -0.147; with Torsin-1A (Homo sapiens) [9], 0.316; in [10], 0.771. Further, in [12], the composite z-score amounted to 0.368. For the same molecule, the z-score in [2] is -0.575 (inactive); in [3], -1.15 (inactive); in experiment [4], 0.0467 (inactive); in [5], 0.337 (inactive); in [11], -0.78 (inactive); in [13], 3.29 (inactive). In addition, the z-score in [14] was 1.71 (inactive); in experiment [15] it was 0.215 (inactive); in experiment [16], 1.37 (inactive); in experiment [17] it was -0.996; in [18], -1.69 (inactive); in experiment [19] it was -2.75 (inactive). In addition, in experiment [20], the z-score is -2.44.

For the molecule `C=CCNC(=O)[C@H]1[C@@H]2C(=O)O[C@@H](c3ccccc3)[C@@H](c3ccccc3)N2[C@@H](c2ccc(O)cc2)[C@]12C(=O)Nc1ccccc12`, the composite z-score in experiment [1] is -0.124; in experiment [6] it was -0.642; in experiment [7], -0.128; in the experiment with Torsin-1A (Homo sapiens) [8] it was 0.64; in the experiment with Torsin-1A (Homo sapiens) [9] it was 0.778; in [10], 0.279. The composite z-score in experiment [12] is -0.191. The z-score in experiment [2] is -0.792 (inactive); in experiment [3] it was -0.683 (inactive); in [4], -0.195 (inactive); in experiment [5], -0.0955 (inactive); in [11], 1.58 (inactive); in experiment [13], 2.59 (inactive). Also, the z-score in experiment [14] was 0.301 (inactive); in experiment [15] it was -0.458 (inactive); in [16] it was 0.393 (inactive); in experiment [17], 0.288; in experiment [18], 0.0548 (inactive); in experiment [19], -0.789 (inactive). The z-score in experiment [20] was 1.04.

With `COCCOC(=O)N1C(=O)[C@@]2(c3cc(C#CCNC(N)=O)ccc31)[C@H](C(N)=O)[C@H]1C(=O)O[C@H](c3ccccc3)[C@H](c3ccccc3)N1[C@@H]2c1ccc(O)cc1`, the composite z-score in [1] is 0.159; in experiment [6], -0.0811; in experiment [7] it was 0.296; in the experiment with Torsin-1A (Homo sapiens) [8], 0.572; with Torsin-1A (Homo sapiens) [9] it was -0.0113; in experiment [10], 0.0133. For the same molecule, in experiment [12], the composite z-score stood at 0.316. Besides, the z-score was 0.29 (inactive) in experiment [2]; -0.204 (inactive) in [3]; 0.619 (inactive) in experiment [4]; -0.713 (inactive) in experiment [5]; 0.989 (inactive) in [11]; 1.65 (inactive) in [13]. Besides, the z-score in experiment [14] is -0.132 (inactive); in experiment [15] it was -1.12 (inactive); in experiment [16], 0.141 (inactive); in experiment [17], 0.189; in experiment [18], 0.161 (inactive); in [19], -0.181 (inactive). The molecule further returned a z-score in [20] of 0.00933.
